Bioassay records as filed in PubChem.
Only a selection was taken, and hits are over-represented in it overall.
IL-1B inflam inh = inflammasome signaling inhibition, IL-1 beta readout; activity change, % at 57.5 µM; hit rate 4.7% among 360,000; THP-1 LPS/ATP IL-1B secretion, AlphaLISA, 16 h; hits give low values; AID 743279; in the data active = activity change below about -50%; inconclusive = mostly about -30% to -49%
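THP-1 cells pretreated 1 hr with compounds (up to 57.5 uM final), then stimulated with LPS (250 ng/mL final) plus ATP (1.25 mM final); secreted IL-1B measured by AlphaLISA after 16 hr, decreased signal indicating inhibition.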
HT1080-NT tox = kills 2HG-producing HT-1080-NT fibrosarcoma cells; AID 686970; hit rate 1.6% among 360,000; Potency, µM (top dose mostly 46.1 µM), hits mostly cytotoxic; HT-1080-NT fibrosarcoma viability, CellTiter-Glo ATP luminescence, 48 h;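 also: NT is the 2HG producing partner of a matched IDH1 knockdown line; nearly all actives have a fitted effect of over 55% in size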
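Viability by CellTiter-Glo luminescence after 48 h compound exposure at 37C of HT-1080-NT cells (750/well, RPMI, 5% FBS). % activity scaled between DMSO wells and medium-only wells, then curve-fitted and categorized by curve class.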
12-LOX inh = inhibitors of human 12S-lipoxygenase ALOX12; P18054; purified 12hLO, xylenol orange hydroperoxide absorbance; AID 1671190; Potency, µM (highest dose often 108 µM), actives largely listed as inhibitors; hit rate 1.1% among 580,000
Target sequence (P18054 whole entry, looked up): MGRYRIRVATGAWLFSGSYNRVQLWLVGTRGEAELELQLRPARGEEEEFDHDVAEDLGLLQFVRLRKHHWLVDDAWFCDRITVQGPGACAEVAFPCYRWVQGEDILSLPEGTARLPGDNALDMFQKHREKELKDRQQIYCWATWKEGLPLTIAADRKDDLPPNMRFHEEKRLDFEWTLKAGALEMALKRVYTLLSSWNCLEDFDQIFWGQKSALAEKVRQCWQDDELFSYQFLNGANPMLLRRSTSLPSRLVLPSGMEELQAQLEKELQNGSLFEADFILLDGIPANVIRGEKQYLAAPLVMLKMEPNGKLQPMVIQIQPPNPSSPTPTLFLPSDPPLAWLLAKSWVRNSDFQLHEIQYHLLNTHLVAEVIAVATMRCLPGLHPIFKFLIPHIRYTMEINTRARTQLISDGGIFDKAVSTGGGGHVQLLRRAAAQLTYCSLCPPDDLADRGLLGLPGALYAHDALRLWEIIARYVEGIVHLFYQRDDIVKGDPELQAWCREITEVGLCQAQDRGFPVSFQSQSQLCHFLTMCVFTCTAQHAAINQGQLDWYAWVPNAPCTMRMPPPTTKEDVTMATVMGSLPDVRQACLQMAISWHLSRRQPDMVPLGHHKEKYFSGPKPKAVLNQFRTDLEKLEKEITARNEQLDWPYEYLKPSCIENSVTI
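Hydroperoxide product was detected by ferrous iron/xylenol orange as the 573 to 405 nm absorbance ratio. Arachidonic acid at 40 uM (final) was turned over for 30 min at room temperature by 150 nM human 12hLO, pH 7.0 Hepes buffer, after 15 min compound preincubation.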
HT1080 IDH1KD tx = toxicity to HT-1080 IDH1 knockdown cells (counter line); HT-1080 IDH1 knockdown viability, ATP luminescence, 48 h; Potency, µM (doses to about 46.1 µM), actives largely listed as cytotoxic; hit rate 2% among 360,000
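Cytotoxicity counter-line: IDH1KD HT-1080, 48 h, CellTiter-Glo. Curves classed by r2, magnitude and activity.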
TDP1 cell noCPT = qHTS for Inhibitors of human tyrosyl-DNA phosphodiesterase 1 (TDP1): qHTS in cells in absence of CPT; Potency, µM (series often up to 46.2 µM), usual class: inhibitors; hit rate 15% among 420,000; DT40 Tdp1-/- hTDP1 cells, no CPT, ATP luminescence, 48 h; also: nearly all actives have a fitted effect of over 55% in size
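Camptothecin absent (DMSO only). Human TDP1-complemented DT40 knockout cells, 400 cells/well, 37 °C for minimum 48 hr; ATP measured via CellTiter-Glo, 30 min dark incubation, luminescence.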
DT40 TDP1 CPT = DT40-hTDP1 cell growth loss with CPT. chicken DT40 Tdp1-/-;hTDP1 cells + 20 nM CPT, ATP luminescence, 48 h. Potency, µM (doses to about 46.2 µM), most hits filed as inhibitors. hit rate 12% among 420,000. AID 686979; also: nearly all actives have a fitted effect of over 55% in size
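Chicken DT40 Tdp1-/- cells stably complemented with human TDP1 were seeded at 400 cells/well in medium containing 20 nM camptothecin, exposed to pin-transferred compounds, and grown at 37 °C for at least 48 hr. Viability was read as ATP luminescence.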
A number is an active result. Unless noted, calls follow the shape of the dose curve; as a rule, active = well fitted curve in the direction sought with a large enough effect; inconclusive = small, poorly fitted or top-dose-only effect, or another doubt; inactive = no such curve, though single readings can be large; an effect the other way counts as inactive or inconclusive.

For Cc1ccc(-n2c(CNc3ccc(C)c(Cl)c3)n[nH]c2=S)cc1 the results were IL-1B inflam inh inactive, HT1080-NT tox inactive, 12-LOX inh 45µM, HT1080 IDH1KD tx inactive, TDP1 cell noCPT inconclusive and DT40 TDP1 CPT inconclusive.
COc1cc(NC(=O)Cn2nc(C(F)(F)F)c3c2CCC3)cc(OC)c1OC was read as 12-LOX inh inactive, TDP1 cell noCPT 9.2µM and DT40 TDP1 CPT inconclusive.
Screening CN(Cc1ccc(Cl)cc1Cl)C(=O)C1CSC2(C)CCC(=O)N12 (stereo not drawn) returned IL-1B inflam inh inactive, HT1080-NT tox inactive, 12-LOX inh inactive, HT1080 IDH1KD tx inactive, TDP1 cell noCPT 16.4µM and DT40 TDP1 CPT 13µM.
For CN(C)c1nc(N)nc(CSc2nnnn2-c2ccc(Cl)cc2)n1 the results were IL-1B inflam inh inactive, HT1080-NT tox inconclusive, 12-LOX inh inconclusive, HT1080 IDH1KD tx 23.1µM, TDP1 cell noCPT inconclusive and DT40 TDP1 CPT inconclusive.
Screening O=Cc1cc(N=Nc2ccccc2Cl)ccc1O returned IL-1B inflam inh inactive, HT1080-NT tox inconclusive, 12-LOX inh inconclusive, HT1080 IDH1KD tx inconclusive, TDP1 cell noCPT 4.11µM and DT40 TDP1 CPT 20.6µM.
COc1ccc(CNC(=O)C(CC(C)C)N2Cc3ccccc3C2=O)cc1 (stereo not drawn) was read as 12-LOX inh inactive, TDP1 cell noCPT inconclusive and DT40 TDP1 CPT inconclusive.
Screening O=C(NCc1ccccc1)c1nc(-c2c(F)cccc2F)oc1-c1ccccc1 returned IL-1B inflam inh inactive, HT1080-NT tox inactive, 12-LOX inh inactive, HT1080 IDH1KD tx inactive, TDP1 cell noCPT 18.4µM and DT40 TDP1 CPT inconclusive.
For O=S1(=O)C[C@H](N2CCN(c3ncccn3)CC2)[C@@H](S(=O)(=O)c2ccc(F)cc2)C1 the results were 12-LOX inh inactive.
`NC(=S)NNC(=O)Nc1cccc(Cl)c1` gave IL-1B inflam inh inactive, HT1080-NT tox inactive, 12-LOX inh inactive, HT1080 IDH1KD tx inactive, TDP1 cell noCPT inactive and DT40 TDP1 CPT inactive.
For O=c1c2c([N+](=O)[O-])cc([N+](=O)[O-])cc2sn1-c1ccc(Br)cc1 the results were IL-1B inflam inh inactive, HT1080-NT tox inactive, HT1080 IDH1KD tx inactive, TDP1 cell noCPT inconclusive and DT40 TDP1 CPT 10µM.
`COc1ccc(-c2cc(=Nc3ccc(C(=O)O)cc3)c3cc(C)ccc3o2)cc1` gave IL-1B inflam inh inactive, HT1080-NT tox inactive, 12-LOX inh inactive, HT1080 IDH1KD tx inactive, TDP1 cell noCPT inactive and DT40 TDP1 CPT inactive.
`COC(=O)c1[nH]c2cc(OC)ccc2c1NC(=O)CN1CCCC(C)(C)C1` gave 12-LOX inh inactive.
For Cc1ccc(S(=O)(=O)Nc2ccc(-n3cnnn3)cc2)cc1 the results were IL-1B inflam inh inactive, HT1080-NT tox inactive, 12-LOX inh inactive, HT1080 IDH1KD tx inactive, TDP1 cell noCPT inactive and DT40 TDP1 CPT inactive.
CCOC(=O)N1CCC(n2c(SCC(=O)NCc3ccco3)nc3ccsc3c2=O)CC1 was read as IL-1B inflam inh inactive, HT1080-NT tox inactive, HT1080 IDH1KD tx inactive, TDP1 cell noCPT 18µM and DT40 TDP1 CPT 23µM.
`Cc1ccc(C)n1-c1ccc(N2CCOCC2)c(Br)c1` gave IL-1B inflam inh inconclusive, HT1080-NT tox inconclusive, 12-LOX inh inactive, HT1080 IDH1KD tx inconclusive, TDP1 cell noCPT 15µM and DT40 TDP1 CPT 18µM.
CC(=O)NC(C(=O)O)c1ccccc1 (stereo not drawn) was read as 12-LOX inh inactive.
Screening COC(=O)c1ccc(C23CC4(C2)[C@H](CN(CC2CCCCC2)[C@@H]4c2ccccc2)C3c2ccc(C(F)(F)F)cc2)cc1 (stereo partly drawn) returned IL-1B inflam inh inactive, HT1080-NT tox inactive, 12-LOX inh inactive, HT1080 IDH1KD tx inactive, TDP1 cell noCPT inconclusive and DT40 TDP1 CPT inconclusive.
Screening N#CC(=C1C=CC(=NO)C(Cl)=C1)c1ccccc1 returned IL-1B inflam inh -97.7, HT1080-NT tox 7.31µM, 12-LOX inh inconclusive, HT1080 IDH1KD tx 5.8µM, TDP1 cell noCPT 1.3µM and DT40 TDP1 CPT 0.651µM.
For O=C(OCCOc1cccc(Cl)c1)c1cc(S(=O)(=O)N2CCCCC2)ccc1N1CCOCC1 the results were IL-1B inflam inh inactive, HT1080-NT tox inactive, 12-LOX inh inconclusive, HT1080 IDH1KD tx inactive, TDP1 cell noCPT 8.2µM and DT40 TDP1 CPT 15µM.
